Measurements: PubChem BioAssay
Activity calls are given as the source filed them.

Assays:
Albumin (Bos taurus) = Albumin (Bos taurus) (UniProt P02769); assay: compounds binding labelled BSA control protein – biochemical, small-molecule microarray, Alexa647 label, 635/667 nm fluorescence, artefact control for SMM control protein annotation, profiling panel (AID 1118); details: BSA-A647 binding, fluorescence 635 nm, higher = more signal;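 also: score merges 667 nm emission intensity and signal-to-noise per printed compound spot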
Albumin (Bos taurus), sequence (P02769 whole entry, looked up): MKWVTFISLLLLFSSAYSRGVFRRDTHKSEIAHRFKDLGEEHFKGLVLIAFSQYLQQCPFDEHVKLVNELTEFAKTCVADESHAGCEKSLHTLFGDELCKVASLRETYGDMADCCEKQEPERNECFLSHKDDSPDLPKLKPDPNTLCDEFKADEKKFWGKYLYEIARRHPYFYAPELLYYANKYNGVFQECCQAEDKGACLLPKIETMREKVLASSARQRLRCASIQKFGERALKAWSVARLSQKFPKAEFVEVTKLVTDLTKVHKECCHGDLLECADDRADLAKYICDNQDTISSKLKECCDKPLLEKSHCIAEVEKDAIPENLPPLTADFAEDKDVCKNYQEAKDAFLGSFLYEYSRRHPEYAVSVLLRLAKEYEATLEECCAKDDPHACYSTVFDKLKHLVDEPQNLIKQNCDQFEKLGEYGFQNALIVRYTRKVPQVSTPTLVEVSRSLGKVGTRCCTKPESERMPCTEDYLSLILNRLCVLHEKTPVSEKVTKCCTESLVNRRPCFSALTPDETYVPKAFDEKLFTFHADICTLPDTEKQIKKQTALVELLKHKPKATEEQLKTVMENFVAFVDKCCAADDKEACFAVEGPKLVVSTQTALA

[1] = probe aXIP binding to arrayed compounds – biochemical, NeuroSMM set, 635/667 nm fluorescence, primary screen (AID 1119); details: small-molecule microarray, higher = more signal, called active from +8 up or from −8 down;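 also: probe is the protein aXip251-270 applied at 1 µg/mL to compound-printed slides; binding of probe to printed compounds measured as 667 nm fluorescence plus signal to noise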
[2] = probe aNOTCH3 binding on compound microarray – biochemical, small-molecule microarray, 635/667 nm fluorescence, primary screen (AID 1120); details: higher = more signal;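 also: probe is a biotin-tagged antibody raised against NOTCH3 rather than NOTCH3 protein; score merges spot fluorescence near 667 nm with spot signal to noise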
[3] = probe aNOTCH2 binding on compound microarray – biochemical, small-molecule microarray, 635/667 nm fluorescence, primary screen (AID 1121); details: higher = more signal;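 also: score merges feature fluorescence read at 667 nm with its signal to noise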
[4] = biological target: Carbonic anhydrase 2 (Homo sapiens) (UniProt P00918); assay: compounds binding carbonic anhydrase 2 – biochemical, small-molecule microarray, Alexa647-labelled CAII, profiling panel (AID 1122); details: CAII-A647 binding fluorescence, higher = more signal
[5] = COS7 lysate on small-molecule microarray, probe aHis, 635 nm (AID 1123); details: COS7 cell lysate, fluorescence, higher = more signal;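 also: z-score combines 667nm fluorescence intensity with signal-to-noise per printed compound spot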
[6] = probe aLAP1 signal on lysate-treated microarray – cell lysate, small-molecule microarray, COS7 lysate, primary screen (AID 1124); details: probe aLAP1, fluorescence, higher = more signal;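 also: lysate comes from COS7 cells expressing LAP1 and is applied at 0.3 µg/mL; score merges spot fluorescence near 667 nm with signal-to-noise over triplicate slides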
Sam68 (KHDRBS1) = assay: compounds binding KHDRBS1 protein – biochemical, small-molecule microarray, 635 nm fluorescence, primary screen (AID 1125); details: higher = more signal;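 also: score merges 667 nm channel intensity with signal to noise over triplicate slides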
[7] = tested on: Chordin-like protein 2 (CHRDL2); assay: compounds binding chordin-like 2 – biochemical, small-molecule microarray, 635 nm fluorescence, primary screen (AID 1126); details: fluorescence 635 nm, higher = more signal;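 also: printed compound slides probed with Chrdl2 protein at 4 µg/mL for 1 h at 4 C; score merges 667 nm emission intensity with signal to noise over three replicate slides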
[8] = biological target: Concanavalin-A (Canavalia ensiformis) (UniProt P02866); assay: compounds binding concanavalin A lectin – biochemical, small-molecule microarray, Alexa647 label, 635 nm, artefact control for SMM control protein annotation, primary screen (AID 1127); details: ConA-A647 binding fluorescence, higher = more signal;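 also: z combines 667 nm emission intensity with signal-to-noise across three replicate slides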
Concanavalin-A (Canavalia ensiformis), sequence (P02866 whole entry, looked up): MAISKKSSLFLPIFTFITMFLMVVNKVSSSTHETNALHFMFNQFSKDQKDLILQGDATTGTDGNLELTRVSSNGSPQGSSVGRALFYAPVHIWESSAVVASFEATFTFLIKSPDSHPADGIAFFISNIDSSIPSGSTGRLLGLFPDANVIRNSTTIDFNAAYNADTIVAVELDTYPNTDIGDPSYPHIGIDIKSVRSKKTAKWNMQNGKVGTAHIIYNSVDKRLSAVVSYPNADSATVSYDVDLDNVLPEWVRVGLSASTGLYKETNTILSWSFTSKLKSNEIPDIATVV

SMILES	composite z-score (Albumin (Bos taurus))	composite Z-score [1]	composite z-score [2]	composite z-score [3]	composite z-score [4]	composite z-score [5]	composite z-score [6]	composite z-score (Sam68 (KHDRBS1))	composite z-score [7]	composite z-score [8]
CCCCc1nc2c(c3c1C[C@H](C)OC3)CN(CCC(C)C)CC2	0.627	-0.214 (inactive)	-0.0343	-0.16	0.221	1.68	0.44	1.31	0.388	0.934
O=C1O[C@@H](c2ccccc2)[C@@H](c2ccccc2)N2[C@@H](c3ccc(O)cc3)[C@]3(C(=O)Nc4ccccc43)[C@@H](C(=O)O)[C@H]12	0.592	1.76 (inactive)	-0.0903	-0.1	0.59	1.45	0.448	1.33	-0.903	0.666
CC(CCC(=O)OC[C@H]1O[C@H](C#Cc2ccccc2)C=C[C@@H]1Oc1ccc(C)cc1)=NO[C@@H](C)c1cn([C@H](CO)Cc2ccccc2)nn1	0.0449	-0.684 (inactive)	0.0026	-0.0907	-0.122	-0.053	-0.592	0.297	0.145	0.27
CCCCCN1CC=CC23O[C@@H]4C=CCOC(=O)[C@@H]4[C@H]2C(=O)N(CCCCCCO)[C@@H]3C1=O (stereo not given in full)	0.798	0.401 (inactive)	-0.306	-0.0811	0.81	0.629	0.902	-0.662	-1.21	-0.367
CC(C)(C)OC(=O)CC[C@]1(C(N)=O)COC(c2ccc(OCCCO)cc2)=N1	0.617	1.43 (inactive)	0.324	0.357	0.983	2.97	1.44	1.21	0.0555	-0.207
CCOC(=O)CCN1C(=O)[C@H]2[C@H]3[C@H](O)[C@H](O)CC(=NNC(=O)OCc4ccc(OC)cc4)[C@@H]3CC[C@H]2C1=O	0.0708	0.101 (inactive)	-0.153	-0.104	0.244	1.31	-0.239	0.427	0.388	1.09
C=C(/C(=C/C[C@@H](OC(=O)c1ccncc1)c1ccc(OCCO)cc1)c1cnc2ccccc2c1)C(C)C	0.155	-0.128 (inactive)	0.201	-0.134	0.675	-0.842	0.727	1.22	0.952	1.08
COCCCNC(=O)[C@@]1(Sc2ccc(C)cc2)CC(=O)N(Cc2ccccc2)[C@@H]1c1ccc(CO)cc1I	0.757	0.394 (inactive)	-0.178	0.0079	0.688	0.987	0.791	-0.249	-0.527	-1.27
CC(C)=C1C(=O)C(c2ccccc2)=C2CN3C(=O)N(CCc4ccccc4)C(=O)[C@]3(Cc3ccc(F)cc3)[C@H]21	0.697	1.87 (inactive)	0.186	0.148	0.306	1.04	0.34	0.639	-2.22	-1.05
COc1ccc(O[C@H]2C=C[C@@H](c3ccccc3)O[C@@H]2COC(=O)CCC(C)=NO[C@@H](C)c2cc(-c3c(C)cc(C)cc3C)no2)cc1	-0.0567	-0.314 (inactive)	-0.187	-0.153	-0.505	-0.451	-0.522	-0.822	-0.654	-1.63
CO[C@@H]1COC(=O)[C@H](C)NC(=O)[C@@H](C)COC(=O)CCC[C@H]1C	-0.163	-0.0735 (inactive)	0.111	-0.161	0.409	0.421	-0.0546	0.769	0.777	-0.288
O=C1NC(=O)C2C1C=CC(C(O)Cc1ccccc1)N2Nc1ccccn1 (stereo not given)	0.461	-0.0126 (inactive)	-0.0311	-0.0079	0.865	1.87	0.12	0.322	0.313	0.77
CC(C)=NOCc1ccc(-c2cc(-c3ccccc3)no2)cc1	-0.205	-0.0363 (inactive)	-0.0984	-0.169	-0.145	-0.676	0.0863	0.059	0.14	0.0293
